Experiment [1] in a line: P-glycoprotein substrates identified in KB-8-5-11 adenocarcinoma cell line, qHTS therapeutic library screen (AID 1346987). Also: nearly all actives have a fitted effect of over 65% in size. The essentials: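 KB-8-5-11: colchicine-selected sub-line of KB-3-1 over-expressing P-gp; assay medium lacked colchicine. 72 h drug exposure at 37 degree C, CellTiter-Glo.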
Experiment [2] concerns Zika virus NS2B-NS3 protease (unlinked complex). Description: Primary screen GU Rhodamine qHTS for Zika virus inhibitors: Unlinked NS2B-NS3 protease assay (AID 1347159). Also: nearly all actives have a fitted effect of over 60% in size. Also: potency is read from the fitted curve at half-maximal effect. The essentials: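 Noncovalent NS2B hydrophilic domain–NS3 protease domain complex (25 nM) preincubated 15 min at room temperature with compounds (up to 114 microM) in 10 mM Tris-HCl pH 8.0, 0.01% Tween 20; 1.5 microM Rhodamine110 substrate added, fluorescence change over 15 min fitted to Hill equation.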

The test system of experiment [3] is Zika virus NS2B-NS3 protease (linked construct). In words: Primary screen NINDS Rhodamine qHTS for Zika virus inhibitors (AID 1347160). Also: nearly all actives have a fitted effect of over 55% in size. The gist of the method: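 Purified linked NS2B-NS3 protease (NS2B hydrophilic domain joined to NS3 protease by flexible linker), 25 nM in 10 mM Tris-HCl pH 8.0, 0.01% Tween 20. Compounds titrated, 15 min preincubation at room temperature; 1.5 microM Rhodamine110 substrate, FITC fluorescence change over 15 min.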

Records with an inconclusive call do not appear. Unmarked numbers belong to inactive results. Activity calls are given as the source filed them. Calls follow the shape of the dose curve; as a rule, active = well fitted curve in the direction sought with a large enough effect; inconclusive = small, poorly fitted or top-dose-only effect, or another doubt; inactive = no such curve, though single readings can be large; an effect the other way counts as inactive or inconclusive.

Turning to `COc1ccc(N2CCN(CCCNC(=O)Cn3c(=O)c4cccn4c4c(C)ccnc43)CC2)cc1`, the Potency result in experiment [1], in experiment [2] and in experiment [3] was “inactive” throughout.

`CC1(C(=O)O)CCCC2(C)C3CC4C5CC3(CCC12)CC45C` (stereo unspecified): the Potency result in experiment [1] is “inactive”. Moreover, the Potency in experiment [2] is 10 µM (active).

`COc1c2ccoc2nc2c(OC)c(O[C@@H]3O[C@@H](C)[C@H](O)[C@@H](O[C@@H]4O[C@H](CO)[C@@H](O)[C@H](O)[C@H]4O)[C@H]3OC(C)=O)ccc12`: the Potency result in experiment [1], in experiment [2] and in experiment [3] was “inactive” throughout.

Turning to `COc1c(C)c(OCC=C(C)C)cc2c1CNC2=O`, the Potency result in experiment [1], in experiment [2] and in experiment [3] was “inactive” each time.

`COC(=O)[C@]1(C)CCC[C@@]2(C)C(=O)CC[C@H]3C(=O)C=C(CC[C@@H]21)C3O` (stereo partly specified): the Potency entry in experiment [1] and in experiment [2] was “inactive” each time.

In the case of `CC1(O)CCC2C(C3C1CCC3(C)O)C2(C)C` (stereo unspecified), the Potency entry in experiment [1], in experiment [2] and in experiment [3] was “inactive” throughout.

Consider `CC1(C)CC[C@]2(C(=O)O)CC[C@]3(C)C(=CCC4[C@@]5(C)CC[C@H](O[C@H]6O[C@H](C(=O)O)[C@@H](O)[C@H](O[C@@H]7O[C@H](CO)[C@H](O)[C@H](O)[C@H]7O)[C@H]6O)C(C)(C)C5CC[C@]43C)[C@@H]2C1` (stereo partly specified), for which, in experiment [1], the outcome was “inactive [at 9.29 µM]”. Further, the Potency in experiment [2] is 8.91 µM (active).

Regarding `CC1(C)OC(=O)C=C[C@@]2(C)C1CC(=O)[C@]1(C)C2CC[C@@]2(C)[C@H](c3ccoc3)OC(=O)[C@H]3O[C@]321` (stereo partly specified), the Potency entry in experiment [1], in experiment [2] and in experiment [3] was “inactive” throughout.

As to `COC(=O)C1=CO[C@@H](O[C@@H]2O[C@H](CO)[C@@H](O)[C@H](O)[C@H]2O)[C@@H]2C(C)CC(=O)[C@]12O` (stereo partly specified), the Potency result in experiment [1], in experiment [2] and in experiment [3] was “inactive” throughout.

Regarding `O=C(OC1C=C(CO)C2C(OC3OC(CO)C(O)C(O)C3O)OC=CC12O)c1ccc(O)cc1` (stereo unspecified), the Potency entry in experiment [1], in experiment [2] and in experiment [3] was “inactive” each time.

On to `CC1(C)C[C@H]2C=C(C=O)[C@]3(C(=O)O)C[C@]3(C)[C@H]2C1`, for which the Potency entry in experiment [1] was “inactive”. Further, the Potency in experiment [2] is 22.4 µM (active).

Regarding `O=C(O)CCc1ccc(NCc2cccc3c2CCCN3CCOc2ccccc2)cc1F`, the Potency result in experiment [1] was “inactive”. Also, the Potency in experiment [2] was 3.16 µM (active).

With `COc1ccc(C2(O)c3ccccc3NC(=O)C2OC)cc1` (stereo unspecified), the Potency entry in experiment [1], in experiment [2] and in experiment [3] was “inactive” throughout.

For `CC1=C2C3OC(=O)C(C)C3(O)CCC2(C)CCC1` (stereo unspecified), the Potency entry in experiment [1] and in experiment [2] was “inactive” throughout.

With `C=C(C)[C@@]1(O)C[C@@]2(C)C(=CC1=O)CC[C@@H](O)[C@@H]2C`, the Potency entry in experiment [1], in experiment [2] and in experiment [3] was “inactive” each time.

As to `COC(=O)C1=CO[C@@H](O[C@@H]2O[C@H](CO)[C@@H](O)[C@H](O)[C@H]2O)[C@H]2[C@@H]1[C@H](O)[C@H](O)[C@]2(C)O`, the Potency result in experiment [1] and in experiment [2] was “inactive” throughout.

Consider `Cc1cc(O[C@@H]2O[C@H](COC(=O)CC(=O)O)[C@@H](O)[C@H](O)[C@H]2O)c(C(C)C)cc1O`, for which the Potency entry in experiment [1] and in experiment [2] was “inactive” each time.

For the compound `NC1Nc2ccccc2C1(N)CC1NC(=O)C(Cc2ccccc2)NC(=O)C(Cc2ccccc2)NC1=O` (stereo unspecified), the Potency entry in experiment [1], in experiment [2] and in experiment [3] was “inactive” in each case.

In the case of `C[C@@H]1O[C@@H](O[C@H]2[C@@H]3C=CO[C@@H](O[C@@H]4O[C@H](CO)[C@@H](O)[C@H](O)[C@H]4O)[C@@H]3[C@@]3(CO)O[C@@H]23)[C@H](O)[C@H](O)[C@H]1OC(=O)/C=C/c1ccc(O)cc1`, the Potency result in experiment [1], in experiment [2] and in experiment [3] was “inactive” throughout.

On to `C=C1CCC2C(C)(C)CC(O)CC2(C)C1CCC(C)CCOC(=O)CCC(=O)O` (stereo unspecified), for which the Potency entry in experiment [1] is “inactive”. Besides, the Potency in experiment [2] is 2.51 µM (active).

Turning to `N[C@@H](CCNCc1ccc(Cl)cc1)C(=O)N1CCCCC1`, the Potency result in experiment [1], in experiment [2] and in experiment [3] was “inactive” in each case.

On to `COc1ccc(CC(NC(C)=O)C(=O)O)cc1` (stereo unspecified), for which the Potency result in experiment [1] was “inactive”. Further, the Potency in experiment [2] is 31.6 µM (active).

For `COC(=O)C1=CO[C@@H](O[C@@H]2O[C@H](CO)[C@@H](O)[C@H](O)[C@H]2O)[C@H]2[C@@H]1C=C[C@]21C=C([C@H](C)OC(=O)/C=C/c2ccc(O[C@@H]3O[C@H](CO)[C@@H](O)[C@H](O)[C@H]3O)cc2)C(=O)O1`, the Potency result in experiment [1], in experiment [2] and in experiment [3] was “inactive” throughout.

Turning to `Cc1nc2cc(-c3cc(F)cc(C#N)c3)ccc2s1`, the Potency entry in experiment [1], in experiment [2] and in experiment [3] was “inactive” each time.

As to `CCCCS(=O)(=O)NC(Cc1ccc(OCCCCC2CCNCC2)cc1)C(=O)O` (stereo unspecified), the Potency entry in experiment [1], in experiment [2] and in experiment [3] was “inactive” in each case.

As for `O=C(Cc1ccc(Cl)cc1)Nc1cnccc1C(=O)O`, the Potency result in experiment [1], in experiment [2] and in experiment [3] was “inactive” each time.

As for `CC1=CC2=C(C)C(=O)[C@](C)(O)[C@H](O)C2=CO1`, the Potency entry in experiment [1], in experiment [2] and in experiment [3] was “inactive” throughout.

Source of the values: PubChem BioAssay (NCATS).
